Source: PubChem BioAssay
Hits are enriched below; roughly 1.3% of the tested compounds scored in any of these assays.
NCOA1 inh: SRC1 coactivator transcriptional activity inhibitors, primary screen, cell-based, luminescence | Nuclear receptor coactivator 1 (Homo sapiens), Q15788 | HEK293 GAL4-SRC1 luciferase reporter | inhibition, % at 3.6 µM | 360,000 compounds, 0.12% hits | AID 588354, 2011;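 active means inhibition above the campaign mean plus 3 SD, with each screening campaign given its own cutoff, cut at about 60% in these data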;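 further: 0% = DMSO treated cells and 100% = gossypol at 36 µM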
LRH-1 inv ag: LRH-1 (NR5A2) inverse agonists, primary screen, cell-based, luminescence, HEK293T, StAR-luciferase reporter | Nuclear receptor subfamily 5 group A member 2 (Homo sapiens), O00482 | LRH-1 transfected, 24 h | inhibition, % at 3.6 µM | 360,000 compounds, 0.13% hits | AID 602396, 2012;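 active means inhibition above the mean inhibition of all tested compounds plus 3 SD, cut at about 73% in these data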;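 further: 0% = DMSO wells and 100% = reporter-only cells lacking LRH-1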
NCOA3 inh: SRC3 coactivator transcriptional activity inhibitors, primary screen, cell-based, luminescence; Nuclear receptor coactivator 3 (Homo sapiens), Q9Y6Q9; HEK293 GAL4-SRC3 luciferase reporter; inhibition, % at 3.6 µM; 360,000 compounds, 0.17% hits;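 active means inhibition above a per-campaign cutoff, the mean of all compounds plus 3 SD, cut at about 60% in these data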;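 further: 0% = DMSO-treated cells and 100% = gossypol-treated cells at 36 µM; higher means less SRC3-driven luciferase light from the GAL4 reporter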
Target sequence (Q9Y6Q9 whole entry, looked up, the tested form may be a part): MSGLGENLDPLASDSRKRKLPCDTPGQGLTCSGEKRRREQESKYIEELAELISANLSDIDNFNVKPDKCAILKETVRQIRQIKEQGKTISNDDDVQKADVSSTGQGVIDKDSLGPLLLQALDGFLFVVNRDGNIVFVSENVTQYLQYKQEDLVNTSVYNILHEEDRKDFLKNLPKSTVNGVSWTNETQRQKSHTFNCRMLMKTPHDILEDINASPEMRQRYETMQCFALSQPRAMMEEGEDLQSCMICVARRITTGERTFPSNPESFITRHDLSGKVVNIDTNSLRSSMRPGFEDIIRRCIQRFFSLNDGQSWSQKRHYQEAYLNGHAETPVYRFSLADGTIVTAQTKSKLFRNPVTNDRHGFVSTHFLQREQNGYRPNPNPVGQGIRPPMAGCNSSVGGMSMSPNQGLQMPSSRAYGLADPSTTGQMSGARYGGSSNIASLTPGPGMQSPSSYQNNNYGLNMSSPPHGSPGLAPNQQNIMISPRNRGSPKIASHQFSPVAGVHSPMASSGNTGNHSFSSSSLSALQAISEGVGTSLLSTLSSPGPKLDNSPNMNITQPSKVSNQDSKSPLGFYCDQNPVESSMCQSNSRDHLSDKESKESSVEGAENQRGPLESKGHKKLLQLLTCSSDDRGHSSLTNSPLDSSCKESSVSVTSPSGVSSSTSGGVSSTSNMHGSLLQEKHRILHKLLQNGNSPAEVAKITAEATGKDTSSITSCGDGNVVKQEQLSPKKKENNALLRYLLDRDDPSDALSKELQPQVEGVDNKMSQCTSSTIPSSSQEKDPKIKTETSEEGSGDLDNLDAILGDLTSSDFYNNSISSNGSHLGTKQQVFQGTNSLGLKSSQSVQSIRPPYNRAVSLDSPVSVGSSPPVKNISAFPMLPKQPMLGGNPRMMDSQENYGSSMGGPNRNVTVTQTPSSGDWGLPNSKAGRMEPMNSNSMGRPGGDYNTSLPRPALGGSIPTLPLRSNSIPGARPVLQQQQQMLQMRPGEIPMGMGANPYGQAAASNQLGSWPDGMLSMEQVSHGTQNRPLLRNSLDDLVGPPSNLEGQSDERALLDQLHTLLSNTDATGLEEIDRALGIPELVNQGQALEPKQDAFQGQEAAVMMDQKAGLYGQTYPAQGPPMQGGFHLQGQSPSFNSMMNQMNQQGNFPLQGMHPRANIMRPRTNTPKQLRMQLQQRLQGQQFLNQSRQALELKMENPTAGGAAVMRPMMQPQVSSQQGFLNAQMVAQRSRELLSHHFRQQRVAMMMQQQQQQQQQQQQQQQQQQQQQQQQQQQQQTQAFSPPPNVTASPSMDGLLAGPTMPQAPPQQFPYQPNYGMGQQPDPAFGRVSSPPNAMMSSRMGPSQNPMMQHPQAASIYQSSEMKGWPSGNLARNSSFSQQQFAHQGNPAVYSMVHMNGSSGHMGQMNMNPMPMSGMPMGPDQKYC
NR2F2 inh: NR2F2 transcriptional activity inhibitors, primary screen, cell-based, luciferase reporter, HEK293T, luminescence | COUP transcription factor 2 (Homo sapiens), P24468 | HEK293T NGFI-A luciferase reporter | inhibition, % at 8.6 µM | 370,000 compounds, 0.7% hits;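 active means inhibition above a per-plate cutoff, mean inhibition of test wells between control levels plus 3 SD, cut at about 38% in these data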;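 further: cells cotransfected with COUP-TFII expression vector driving the NGFI-A reporter; 0% = median of COUP-TF2 test wells and 100% = reporter-only cells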
Gli-Sufu antag: Gli-Sufu pathway antagonists, primary screen, luciferase luminescence, Sufu-KO-LIGHT cells, uHTS; Sufu-KO-LIGHT fibroblasts, Gli luciferase reporter luminescence; inhibition, % at 5 µM; 340,000 compounds, 0.74% hits;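 active means inhibition above about 55%, limit read from the data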;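 further: 0% = DMSO-treated cells and 100% = wells with medium but no cells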
NCOA2 inhibitor: inhibition of GAL4-SRC2 driven luciferase reporter, primary screen, SRC2 inhibitor project, cell-based, luminescence; Nuclear receptor coactivator 2 (Homo sapiens), Q15596; HEK293 GAL4-SRC2 luciferase reporter; inhibition, % at 9 µM; 370,000 compounds, 0.17% hits; AID 651957, 2012;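 active means inhibition above the mean inhibition of all tested compounds plus 3 SD, set per campaign, cut at about 52% in these data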;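 further: 0% = DMSO treated cells and 100% = cells given Gossypol at 36 µM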
Gli-Sufu confirm: Gli-SUFU pathway antagonists, confirmation, single concentration, luciferase luminescence, Sufu-KO-LIGHT cells; inhibition, % at 5 µM; shares compounds with Gli-Sufu antag; Gli luciferase reporter; AID 602428, 2012; 2,500 compounds, 40% hits;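 active means mean inhibition at 5 µM reaching about 45%, limit read from the data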;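 further: plate controls were DMSO-treated cells for no effect and wells lacking cells for full effect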
Gli cytotox: cytotoxicity in Sufu-KO-LIGHT cells, confirmation, cytotoxicity control for Gli-SUFU antagonist project, cell-based, ATP luminescence, single concentration | shares compounds with Gli-Sufu antag | cytotoxicity, % at 5 µM | 2,500 compounds, 32% hits;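 active means mean cytotoxicity at 5 µM above about 25%, limit read from the data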;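 further: cells exposed to compound overnight for roughly 16 to 18 hours; plate controls were DMSO wells with cells for no effect and medium without cells for full effect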
Wnt3a counter: Wnt3a reporter signal inhibition, confirmation, counter-screen for Gli-SUFU antagonist project, Wnt-LIGHT cells, luminescence, single concentration | AID 651995, 2013 | 2,500 compounds, 20% hits | shares compounds with Gli-Sufu antag | inhibition, % at 6.25 µM | Wnt3a-driven luciferase reporter;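 active means mean inhibition above about 25%, limit read from the data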
Active calls of the source: *; . = not tested or not shown.

SMILES	NCOA1 inh	LRH-1 inv ag	NCOA3 inh	NR2F2 inh	Gli-Sufu antag	NCOA2 inhibitor	Gli-Sufu confirm	Gli cytotox	Wnt3a counter
COc1ccc(-n2c(SCC(=O)Nc3ccc4c(c3)OCO4)nc3sc4c(c3c2=O)CCCC4)cc1	.	.	.	-23	.	0	.	.	.
CCC(CC)CN1C(N(C)C)=NC[C@@H]1CC(C)C	-16	2	-3	-22	56*	-7	51*	16	25
Cc1ccc(C(=O)N2CCN(c3ccccc3)CC2)cc1S(=O)(=O)N1CCCC1	-3	10	-1	18	-4	13	.	.	.
O=S1(=O)c2ccc(Br)cc2OC[C@H](Cc2ccccc2)N1Cc1cn(CCC2OCCO2)nn1	.	.	.	10	.	8	.	.	.
CCC(=O)N1CCc2cc(Br)cc(S(=O)(=O)N3CCC(C(=O)NC(C)(C)C)CC3)c21	16	0	-3	-13	54	13	5	19	-39
COc1ccc(C(C(=O)NC2CCCCC2)N(C(=O)CCl)c2ccc(C)cc2)cc1 (centres undefined)	27	-13	56	-9	86*	38	33	29*	15
Nc1ccc(C(=O)c2cccs2)cn1	-14	10	5	13	-7	-9	.	.	.
C#CCN(Cc1ccco1)C(=O)c1nnc2c3cc(OC)ccc3n(S(=O)(=O)c3ccc(OC)cc3)c2n1	.	.	.	9	.	-11	.	.	.
COc1cccc(/C=C2\CC3(OC(=O)C(C)(C)C)CCCN2C3)c1 (centres undefined)	.	.	.	-4	.	-15	.	.	.
Cc1cccc(-c2nc(CSCC(=O)NCc3cccs3)c(C)o2)c1	6	7	16	13	55*	-61	13	7	-7
COc1ccc2c(CCN3C(=O)c4ccccc4C3=O)c(-c3c(CCN4C(=O)c5ccccc5C4=O)c4ccccc4n3C(=O)OC(C)(C)C)[nH]c2c1	.	.	.	-13	.	.	.	.	.
COc1cc(C(=O)NC2CCN(C)CC2)ccc1Nc1ncc2c(n1)N(Cc1ccccc1)CCC(=O)N2C	-90	-7	0	-1	91*	-1	89*	20	-101
CN(C(=O)c1cccc(NC(=O)Cc2ccc(NC(=O)C3CCCN(C(=O)CCc4ccccc4)C3)cc2)c1)C1CC1 (centres undefined)	12	17	2	10	11	8	.	.	.
Cc1cc(NC(=O)CSc2nc(Cc3ccc(O)cc3)c(C)[nH]2)no1	3	11	19	-13	53	-1	15	6	-18
COc1ccc(S[C@]2(C(=O)N3CCN(C(C)=O)CC3)CC(=O)N(C(=O)C3CC3)[C@@H]2c2ccc(OC)cc2)cc1	.	.	.	8	.	3	.	.	.
C/C=C/C=C/C(=O)N1C[C@H](C)N(C)C[C@H]1C	.	.	.	16	.	16	.	.	.
CC(=O)Oc1ccc(N(C(C)=O)S(=O)(=O)c2ccccc2)c2ccccc12	10	45	-3	-8	.	-1	.	.	.
O=C(Cc1nnc(NC(=O)c2ccccc2)s1)N/N=C/c1ccc(O)cc1	-24	-3	-4	-15	53	-12	10	19	-36
CCOC(=O)C1=C(C)NC(C)=C(C(=O)OCC)C1C	11	12	19	-1	53	-12	15	1	11
CN(C(=O)CCNC(=O)N1CC(=O)Nc2ccccc21)C1CCCCC1	-1	2	11	15	57*	10	15	20	-10
CCOC(=O)/C(=C\c1ccccc1)C(=O)c1cc(C(C)=O)c(Nc2ccccc2)s1	5	-1	9	-3	11	10	.	.	.
COc1ccc(NC(=O)c2cc(-c3ccccc3Cl)on2)cc1OC	-21	-10	-28	0	-13	-14	.	.	.
Cc1oc(-c2cccc(Cl)c2)nc1CN1CCC(C(=O)N2CCN(c3ccccc3F)CC2)CC1	-6	-4	6	13	84*	5	28	21	-37
CN1CCN(C2=Cc3ccccc3Sc3cc(F)c(Cl)cc32)CC1	10	-4	-8	-12	54	24	23	0	-34
Cc1cc(N2CCN(c3nc(-c4ccc([N+](=O)[O-])cc4)cs3)CC2)c2ccccc2n1	-8	-7	27	-2	63*	-26	32	19	-5
SMILES	NCOA1 inh	LRH-1 inv ag	NCOA3 inh	NR2F2 inh	Gli-Sufu antag	NCOA2 inhibitor	Gli-Sufu confirm	Gli cytotox	Wnt3a counter
Cc1ccccc1NC(=O)c1onc2c1CCCC2	-77	-137	-98	-38	56*	-40	-93	12	-82
COc1cc(CN2CCN(CCCc3ccccc3)CC2CCO)cc(OC)c1 (centres undefined)	-20	7	8	15	17	-25	.	.	.
Cc1oc(-c2ccc(Cl)cc2)nc1CN1CCCC(C(=O)NC2CC2)C1 (centres undefined)	7	7	-19	6	10	16	.	.	.
Cc1cccc(N2CCN(C(=O)c3cc(S(=O)(=O)N4CCOCC4)cn3C)CC2C)c1 (centres undefined)	15	-2	16	-1	58*	-11	14	1	10
CC(=O)N1c2ccc(S(=O)(=O)N3CCCCC3)cc2CC1C (centres undefined)	3	11	7	4	-13	-7	.	.	.
CC1(C)CC(N2CCN(c3ccccc3)CC2)=CC(=[N+]2CCCC2)C1	29	62	57	33	83*	17	86*	35*	38*
CC(Oc1ccccc1)C(=O)Nc1ccc(C(N)=O)cc1 (centres undefined)	1	9	14	-6	52	8	19	4	-10
Cc1ccc(C(=O)ONc2ccc(N=O)cc2)cc1	4	7	10	-1	65*	-10	7	4	-8
O=C(c1ccc2c(=O)n(-c3ccccc3)c(=S)[nH]c2c1)N1CCCCC1	13	21	26	37	60*	12	55*	36*	7
